Records with an inconclusive call do not appear. Active and inactive are the calls of the source. Calls come from the whole dose curve; as a rule, active = well fitted curve in the direction sought with a large enough effect; inconclusive = small, poorly fitted or top-dose-only effect, or another doubt; inactive = no such curve, though single readings can be large; an effect the other way counts as inactive or inconclusive.
Assays:
[1] = system: MCC-13; assay: qHTS assay to identify novel small-molecules to repurpose for Merkel cell carcinoma treatment (AID 1296009); settings: MCC and control cell lines, CellTiter-Glo viability, 72 h; series mostly up to 46 µM; note: nearly all actives have a fitted effect of over 60% in size
In short: (§1)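 Cell viability, measured as CellTiter-Glo luminescence, was normalized between DMSO and no-cell wells. The cells had been exposed to 8- or 11-point compound dilutions for 72 hr at 37 degree celsius.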

[2] = system: MCC-26; assay: as above; settings: MCC and control cell lines, CellTiter-Glo viability, 72 h; series mostly up to 46 µM
In short: as §1

[3] = system: MKL-1; assay: as above; settings: MCC and control cell lines, CellTiter-Glo viability, 72 h; series mostly up to 46 µM
In short: as §1

[4] = system: MKL-2; assay: as above; settings: MCC and control cell lines, CellTiter-Glo viability, 72 h; series mostly up to 46 µM
In short: as §1

[5] = system: WaGa; assay: as above; settings: MCC and control cell lines, CellTiter-Glo viability, 72 h; series mostly up to 46 µM
In short: as §1

[6] = system: NIH3T3; assay: as above; settings: MCC and control cell lines, CellTiter-Glo viability, 72 h; series mostly up to 44.8 µM
In short: as §1

[7] = system: C33A; assay: Primary qHTS to identify gynecologic anti-cancer compounds using libraries of approved drugs and bioactive compounds (AID 1345084); settings: Gynecologic cancer cell panel viability, ATPlite luminescence, 48 h; series mostly up to 57.5 µM; note: nearly all actives have a fitted effect of over 55% in size
In short: (§2)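 ATP-based viability (ATPlite), 1,000 cells/well, 16 h pre-incubation, 48 h compound at 37 C, 5% CO2, 15 min RT before read.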

[8] = system: CASKI; assay: as above; settings: Gynecologic cancer cell panel viability, ATPlite luminescence, 48 h; series mostly up to 57.5 µM
In short: as §2

[9] = system: Es-2; assay: as above; settings: Gynecologic cancer cell panel viability, ATPlite luminescence, 48 h; series mostly up to 57.5 µM
In short: as §2

[10] = system: HeLa; assay: as above; settings: Gynecologic cancer cell panel viability, ATPlite luminescence, 48 h; series mostly up to 57.5 µM
In short: as §2

[11] = system: Hek293T; assay: as above; settings: Gynecologic cancer cell panel viability, ATPlite luminescence, 48 h, control line for the selectivity index; series mostly up to 57.5 µM
In short: as §2

[12] = system: JEG-3; assay: as above; settings: Gynecologic cancer cell panel viability, ATPlite luminescence, 48 h; series mostly up to 57.5 µM
In short: as §2

[13] = system: OV90; assay: as above; settings: Gynecologic cancer cell panel viability, ATPlite luminescence, 48 h; series mostly up to 57.5 µM
In short: as §2

[14] = system: PA-1; assay: as above; settings: Gynecologic cancer cell panel viability, ATPlite luminescence, 48 h; series mostly up to 57.5 µM
In short: as §2

[15] = system: Tov-21-G; assay: as above; settings: Gynecologic cancer cell panel viability, ATPlite luminescence, 48 h; series mostly up to 57.5 µM
In short: as §2

[16] = system: Tov112D; assay: as above; settings: Gynecologic cancer cell panel viability, ATPlite luminescence, 48 h; series mostly up to 57.5 µM
In short: as §2

[17] = system: UISO; assay: qHTS assay to identify novel small-molecules to repurpose for Merkel cell carcinoma treatment (AID 1296009); settings: MCC and control cell lines, CellTiter-Glo viability, 72 h; series mostly up to 46 µM; note: nearly all actives have a fitted effect of over 60% in size
In short: as §1

[18] = system: SKOV3; assay: Primary qHTS to identify gynecologic anti-cancer compounds using libraries of approved drugs and bioactive compounds (AID 1345084); settings: Gynecologic cancer cell panel viability, ATPlite luminescence, 48 h; series mostly up to 57.5 µM; note: nearly all actives have a fitted effect of over 55% in size
In short: as §2

[19] = Drug repurposing screens with cells derived from glioblastoma tumor samples (AID 1345199); settings: GBM patient neurospheres viability, ATP luminescence, 48 h; note: nearly all actives have a fitted effect of over 40% in size
In short: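 Primary testing used CD133+ neurospheres from four GBM patients, seven concentrations, 48 h exposure and ATP-based viability; confirmation added three slower-growing patient lines.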

[20] = system: CAOV3; assay: Primary qHTS to identify gynecologic anti-cancer compounds using libraries of approved drugs and bioactive compounds (AID 1345084); settings: Gynecologic cancer cell panel viability, ATPlite luminescence, 48 h; series mostly up to 57.5 µM; note: nearly all actives have a fitted effect of over 55% in size
In short: as §2

[21] = at 45.9 µM (top of the series), tumour line B
[22] = at 46.1 µM (top of the series), tumour line C
% is set by controls: 0 for no effect and ±100 for the full control effect; potency is the fitted concentration of half-maximal effect.

COC1CCC(C(=O)c2ccc3nc4c(cc3c2)CCCO4)CC1 (centres undefined)
inactive: Potency [1] | Potency [2] | Potency [3] | Potency [4] | Potency [5]

CCN1CCC(n2cc(CNc3cc(Cl)c4ncc(C#N)c(Nc5ccc(F)c(Cl)c5)c4c3)nn2)CC1
inactive: Potency [1] | Potency [2] | Potency [3] | Potency [6] | Potency [5] | Potency [7] | Potency [8] | Potency [9] | Potency [10] | Potency [11] | Potency [12] | Potency [13] | Potency [14] | Potency [15] | Potency [16]

NC[C@H]1O[C@H](O[C@@H]2[C@@H](O)[C@@H](O[C@H]3O[C@H](CO)[C@@H](O)[C@H](N)[C@@H]3O)[C@H](N)C[C@@H]2N)[C@H](O)[C@@H](O)[C@H]1O
inactive: Potency [1] | Potency [2] | Potency [4] | Potency [17] | Potency [5]

CN(C)c1ccc(-c2nc3ncc(Cl)c(N4CCN(CC(=O)Nc5nccs5)CC4)c3[nH]2)cc1
inactive: Potency [1] | Potency [2] | Potency [3] | Potency [17] | Potency [5] | Potency [7] | Potency [8] | Potency [9] | Potency [11] | Potency [12] | Potency [13]

Cc1ccccc1C(=O)c1ccc(Nc2ccc(Br)cc2N)cc1Cl
inactive: Potency [1] | Potency [2] | Potency [3] | Potency [9] | Potency [10] | Potency [11] | Potency [13] | Potency [18] | Potency [15] | Potency [16]

C=C1c2cccc(O)c2C(O)=C2C(=O)[C@@]3(O)C(O)=C(C(N)=O)C(=O)[C@@H](N(C)C)[C@@H]3[C@@H](O)[C@H]12
inactive: Potency [1] | Potency [2] | Potency [3] | Potency [17] | Potency [5]

CCn1c(-c2nonc2N)nc2cncc(CNC3CCNCC3)c21
inactive: Potency [1] | Potency [2] | Potency [3] | Potency [17] | Potency [8] | Potency [9] | Potency [10] | Potency [12] | Potency [14] | Potency [16]

CO[C@H]1/C=C\O[C@@]2(C)Oc3c(C)c(O)c4c(O)c(c5c(nc6cc(C)ccn65)c4c3C2=O)NC(=O)C(C)=CC=C[C@H](C)[C@H](O)[C@@H](C)[C@@H](O)[C@@H](C)[C@H](OC(C)=O)[C@H]1C
inactive: Potency [1] | Potency [2] | Potency [4] | Potency [17]

CNC1CCC(N(Cc2cccc(-c3ccncc3)c2)C(=O)c2sc3ccccc3c2Cl)CC1 (centres undefined)
inactive: Potency [1] | Potency [2] | Potency [10] | Potency [15] | Potency [16]
active: Potency [4] 16.6 µM | Potency [8] 22.4 µM | Potency [18] 25.1 µM

O=C1NC(=O)C(=Cc2ccc(-c3ccc(F)cc3O)o2)S1
inactive: Potency [1] | Potency [2] | Potency [3] | Potency [17]

COc1cc(CNC(=O)CCCCC=CC(C)C)ccc1O
inactive: Potency [1] | Potency [2] | Potency [3] | Potency [5]

CCc1cccc(CC)c1NC(=O)N1Cc2[nH]nc(NC(=O)c3ccc(N4CCN(C)CC4)cc3)c2C1
active: Potency [2] 20.9 µM | Potency [10] 3.16 µM | Potency [15] 12.6 µM
inactive: Potency [1] | Potency [4] | Potency [17] | Potency [7] | Potency [9] | Potency [11] | Potency [12] | Potency [13] | Potency [18]

CCC(=O)OCC(=O)[C@@]1(OC(=O)CC)[C@@H](C)C[C@@H]2[C@H]3CCC4=CC(=O)C=C[C@]4(C)[C@@]3(F)[C@@H](O)C[C@@]21C
active: Potency ([19]; tumour line A) 11.2 µM
inactive: Potency [1] | Potency [2] | Potency [3] | Potency [17] | Potency [5] | activity, negative = cell killing [19, 21] -4.93% | activity, negative = cell killing [19, 22] 2.82%

COc1ccc(Cn2ccc3ccc(C(=O)NO)cc32)cc1
inactive: Potency [1] | Potency [2] | Potency [4] | Potency [7] | Potency [20] | Potency [8] | Potency [9] | Potency [10] | Potency [11] | Potency [13] | Potency [16]

N#Cc1c(N(CC(=O)O)CC(=O)O)sc(C(=O)O)c1CC(=O)O
inactive: Potency [1] | Potency [2] | Potency [3] | Potency [17] | Potency [5] | activity, negative = cell killing [19, 21] -0.252% | activity, negative = cell killing ([19]; at 45.9 µM (top of the series), tumour line D) 0.729% | activity, negative = cell killing ([19]; at 46 µM (top of the series), tumour line A) -24.3% | activity, negative = cell killing [19, 22] 4.23%

C[C@@H]1[C@H](C)CC[C@]2(C(=O)O)CC[C@]3(C)C(=CC[C@@H]4[C@@]5(C)CC[C@H](O)C(C)(C)[C@H]5CC[C@]43C)[C@@H]12
inactive: Potency [1] | Potency [2] | Potency [4] | Potency [6]

CC[C@H](NC(=O)[C@H](C)NC)C(=O)N1C[C@@H](O)C[C@H]1Cc1c(-c2[nH]c3cc(F)ccc3c2C[C@H]2C[C@H](O)CN2C(=O)[C@H](CC)NC(=O)[C@H](C)NC)[nH]c2cc(F)ccc12
inactive: Potency [1] | Potency [2] | Potency [6] | Potency [17]

CN1C(=O)C[C@H](C(=O)N[C@@H](Cc2cnc[nH]2)C(=O)N2CCC[C@@H]2C(N)=O)NC1=O
active: Potency [4] 6.62 µM | Potency [5] 20.9 µM
inactive: Potency [1] | Potency [2] | Potency [6]

CC(=O)NCCC(=O)N[C@@H](CCC(N)=O)C(=O)N[C@@H](CO)C(=O)N[C@@H](CCC(N)=O)C(=O)N[C@@H](CCC(N)=O)C(=O)N[C@H](C(=O)N[C@@H](Cc1ccccc1)C(=O)N[C@]1(C)CCCCCCC=CCCC[C@@](C)(C(=O)N[C@@H](CCC(N)=O)C(=O)N[C@@H](CC(N)=O)C(N)=O)NC(=O)[C@H](CC(C)C)NC(=O)[C@H](CC(C)C)NC(=O)[C@@H](CCCNC(=N)N)NC(=O)[C@H](Cc2c[nH]c3ccccc23)NC(=O)[C@H](CC(C)C)NC(=O)[C@H](CC(N)=O)NC1=O)[C@H](C)O
inactive: Potency [1] | Potency [2] | Potency [3] | Potency [17] | Potency [5]

CNC(=O)c1ccc2c(C(=Nc3cccc(CN(C)C)c3)c3ccccc3)c(O)[nH]c2c1
inactive: Potency [1] | Potency [2] | Potency [3] | Potency [17] | Potency [5] | Potency [7] | Potency [20] | Potency [8] | Potency [9] | Potency [10] | Potency [11] | Potency [12] | Potency [13] | Potency [14] | Potency [18] | Potency [15] | Potency [16]

CN(C)CCOc1ccc(-c2nc(-c3ccc4c(c3)CCC4=NO)c(-c3ccncc3)[nH]2)cc1
active: Potency [4] 14.8 µM
inactive: Potency [1] | Potency [2] | Potency [17]

Cc1ccc(S(=O)(=O)OCC(=O)Nc2ccc(C(=O)O)c(O)c2)cc1
inactive: Potency [1] | Potency [2] | Potency [4] | Potency [17]
